# Data reported in paper PMC11062922 (Nature Chemical Biology, 2023).
# Read-outs that look alike come from different tables or passages of the source.
# Columns and labels:
# AAK1 = tested on: AAK1; set-up: species or system human, MV4-11 + K-562 + COLO205 + SK-N-BE2 + OVCAR-8; conditions: read-out: apparent Kd, n = 1
# BMP2K = tested on: BMP2K; set-up: species or system human, MV4-11 + K-562 + COLO205 + SK-N-BE2 + OVCAR-8; conditions: read-out: apparent Kd, n = 1
# CLK4 = tested on: CLK4; set-up: species or system human, MV4-11 + K-562 + COLO205 + SK-N-BE2 + OVCAR-8; conditions: read-out: apparent Kd, n = 1
# CSNK2A1;CSNK2A3 = tested on: CSNK2A1;CSNK2A3; set-up: species or system human, MV4-11 + K-562 + COLO205 + SK-N-BE2 + OVCAR-8; conditions: read-out: apparent Kd, n = 1
# CSNK2A2 = tested on: CSNK2A2; set-up: species or system human, MV4-11 + K-562 + COLO205 + SK-N-BE2 + OVCAR-8; conditions: read-out: apparent Kd, n = 1
# FLT4 = tested on: FLT4; set-up: species or system human, MV4-11 + K-562 + COLO205 + SK-N-BE2 + OVCAR-8; conditions: read-out: apparent Kd, n = 1
# GAK = tested on: GAK; set-up: species or system human, MV4-11 + K-562 + COLO205 + SK-N-BE2 + OVCAR-8; conditions: read-out: apparent Kd, n = 1
# MELK = tested on: MELK; set-up: species or system human, MV4-11 + K-562 + COLO205 + SK-N-BE2 + OVCAR-8; conditions: read-out: apparent Kd, n = 1
# NUAK1 = tested on: NUAK1; set-up: species or system human, MV4-11 + K-562 + COLO205 + SK-N-BE2 + OVCAR-8; conditions: read-out: apparent Kd; compound concentrations:100 nM and 1000 nM (sheet 'Samples'); n = 1
# PAK4 = tested on: PAK4; set-up: species or system human, MV4-11 + K-562 + COLO205 + SK-N-BE2 + OVCAR-8; conditions: read-out: apparent Kd; compound concentrations:100 nM and 1000 nM (sheet 'Samples'); n = 1
# PKN1 = tested on: PKN1; set-up: species or system human, MV4-11 + K-562 + COLO205 + SK-N-BE2 + OVCAR-8; conditions: read-out: apparent Kd, n = 1
# PRKAG1 = tested on: PRKAG1; set-up: species or system human, MV4-11 + K-562 + COLO205 + SK-N-BE2 + OVCAR-8; conditions: read-out: apparent Kd, n = 1
# Q6ZSR9 = Q6ZSR9 (human, UniProt Q6ZSR9); set-up: species or system MV4-11 + K-562 + COLO205 + SK-N-BE2 + OVCAR-8; conditions: read-out: apparent Kd, n = 1
# Sequence of Q6ZSR9 (Q6ZSR9 whole entry, looked up): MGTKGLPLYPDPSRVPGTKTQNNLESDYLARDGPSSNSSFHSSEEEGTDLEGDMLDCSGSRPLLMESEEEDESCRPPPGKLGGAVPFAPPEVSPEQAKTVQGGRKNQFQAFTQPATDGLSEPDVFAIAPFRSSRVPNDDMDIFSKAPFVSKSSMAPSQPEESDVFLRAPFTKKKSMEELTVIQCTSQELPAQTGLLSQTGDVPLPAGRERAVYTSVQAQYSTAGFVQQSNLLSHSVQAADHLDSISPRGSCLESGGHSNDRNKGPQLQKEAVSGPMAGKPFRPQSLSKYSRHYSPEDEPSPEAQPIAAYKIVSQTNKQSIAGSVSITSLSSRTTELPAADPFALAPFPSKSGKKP
# RET = tested on: RET; set-up: species or system human, MV4-11 + K-562 + COLO205 + SK-N-BE2 + OVCAR-8; conditions: read-out: apparent Kd, n = 1
# SIK2 = tested on: SIK2; set-up: species or system human, MV4-11 + K-562 + COLO205 + SK-N-BE2 + OVCAR-8; conditions: read-out: apparent Kd; compound concentrations:100 nM and 1000 nM (sheet 'Samples'); n = 1
# CLK1 = tested on: CLK1; set-up: species or system human, MV4-11 + K-562 + COLO205 + SK-N-BE2 + OVCAR-8; conditions: read-out: apparent Kd, compound concentrations: 100 nM and 1000 nM (sheet 'Samples'), n = 1
# GSK3A = tested on: GSK3A; set-up: species or system human, MV4-11 + K-562 + COLO205 + SK-N-BE2 + OVCAR-8; conditions: read-out: apparent Kd; compound concentrations: 100 nM and 1000 nM (sheet 'Samples'), CATDS: 1.8552119857048799E-2; n = 1
# GSK3B = tested on: GSK3B; set-up: species or system human, MV4-11 + K-562 + COLO205 + SK-N-BE2 + OVCAR-8; conditions: read-out: apparent Kd; compound concentrations: 100 nM and 1000 nM (sheet 'Samples'), CATDS: 1.8491508517635601E-2; n = 1
# [1] = compound concentrations:100 nM and 1000 nM (sheet 'Samples')
smiles,measurement,setting,value
COc1cc[nH]c1/C=C1\C(=O)Nc2ccc(F)c(C#C[C@@H](O)[C@@H](N)[C@@H](C)O)c21 [RO0283120-000],potency estimated from few doses,AAK1; [1],171 nM
same,potency estimated from few doses,BMP2K; [1],84.3 nM
same,potency estimated from few doses,CLK4; [1],1360 nM
same,potency estimated from few doses,CSNK2A1;CSNK2A3; [1],750 nM
same,potency estimated from few doses,CSNK2A2; [1],497 nM
same,potency estimated from few doses,FLT4; [1],1670 nM
same,potency estimated from few doses,GAK; [1],868 nM
same,potency estimated from few doses,MELK; [1],679 nM
same,potency estimated from few doses,NUAK1,20.3 nM
same,potency estimated from few doses,PAK4,350 nM
same,potency estimated from few doses,PKN1; [1],959 nM
same,potency estimated from few doses,PRKAG1; [1],821 nM
same,potency estimated from few doses,Q6ZSR9; [1],208 nM
same,potency estimated from few doses,RET; [1],117 nM
same,potency estimated from few doses,SIK2,878 nM
NS(=O)(=O)c1ccc(NC=C2C(=O)Nc3ccc4ncsc4c32)cc1 [GW589933X],potency estimated from few doses,"AAK1; compound concentrations: 100 nM and 1000 nM (sheet 'Samples'), CATDS: 2.8569630231133399E-2",376 nM
same,potency estimated from few doses,"BMP2K; compound concentrations: 100 nM and 1000 nM (sheet 'Samples'), CATDS: 4.4159404649836601E-2",151 nM
same,potency estimated from few doses,CLK1; CATDS: 1.74105303489548E-2,1590 nM
same,potency estimated from few doses,"CLK4; compound concentrations: 100 nM and 1000 nM (sheet 'Samples'), CATDS: 2.0435296344387299E-2",913 nM
same,potency estimated from few doses,"CSNK2A1;CSNK2A3; compound concentrations: 100 nM and 1000 nM (sheet 'Samples'), CATDS: 2.5198594058055201E-2",510 nM
same,potency estimated from few doses,"CSNK2A2; compound concentrations: 100 nM and 1000 nM (sheet 'Samples'), CATDS: 3.3899738232558103E-2",257 nM
same,potency estimated from few doses,"FLT4; compound concentrations: 100 nM and 1000 nM (sheet 'Samples'), CATDS: 2.0623462365067999E-2",888 nM
same,potency estimated from few doses,GSK3A,1250 nM
same,potency estimated from few doses,"MELK; compound concentrations: 100 nM and 1000 nM (sheet 'Samples'), CATDS: 1.7288492944947598E-2",1630 nM
same,potency estimated from few doses,"Q6ZSR9; compound concentrations: 100 nM and 1000 nM (sheet 'Samples'), CATDS: 4.56646208861472E-2",141 nM
same,potency estimated from few doses,"RET; compound concentrations: 100 nM and 1000 nM (sheet 'Samples'), CATDS: 1.8914319657445101E-2",1170 nM
CNc1nccc(-c2ccc3c(N)n[nH]c3c2)n1 [GSK2206003A],potency estimated from few doses,"AAK1; compound concentrations: 100 nM and 1000 nM (sheet 'Samples'), CATDS: 0.11797009071744601",108 nM
same,potency estimated from few doses,"BMP2K; compound concentrations: 100 nM and 1000 nM (sheet 'Samples'), CATDS: 5.7170227951540302E-2",897 nM
same,potency estimated from few doses,CLK1; CATDS: 0.21779714475359599,36.5 nM
same,potency estimated from few doses,"CLK4; compound concentrations: 100 nM and 1000 nM (sheet 'Samples'), CATDS: 0.18290440862860499",48 nM
same,potency estimated from few doses,"MELK; compound concentrations: 100 nM and 1000 nM (sheet 'Samples'), CATDS: 0.103385588540624",145 nM
same,potency estimated from few doses,"Q6ZSR9; compound concentrations: 100 nM and 1000 nM (sheet 'Samples'), CATDS: 0.14345562945172299",73.1 nM
same,potency estimated from few doses,"RET; compound concentrations: 100 nM and 1000 nM (sheet 'Samples'), CATDS: 0.14057536576690199",76 nM
Cl.Cl.NCC(NC(=O)c1cc(-c2ccnc3[nH]ccc23)cs1)c1ccccc1.NCC(NC(=O)c1cc(-c2ccnc3[nH]ccc23)cs1)c1ccccc1 (centres unmarked) [GSK1229959A],potency estimated from few doses,"AAK1; compound concentrations: 100 nM and 1000 nM (sheet 'Samples'), CATDS: 3.6384638335370603E-2",79.6 nM
same,potency estimated from few doses,"BMP2K; compound concentrations: 100 nM and 1000 nM (sheet 'Samples'), CATDS: 3.4118166315235399E-2",97.1 nM
same,potency estimated from few doses,"CLK4; compound concentrations: 100 nM and 1000 nM (sheet 'Samples'), CATDS: 1.8316449367944E-2",1240 nM
same,potency estimated from few doses,"GAK; compound concentrations: 100 nM and 1000 nM (sheet 'Samples'), CATDS: 3.7046569699604799E-2",75.5 nM
same,potency estimated from few doses,GSK3B,1170 nM
same,potency estimated from few doses,"PKN1; compound concentrations: 100 nM and 1000 nM (sheet 'Samples'), CATDS: 2.9664861147502199E-2",155 nM
same,potency estimated from few doses,"PRKAG1; compound concentrations: 100 nM and 1000 nM (sheet 'Samples'), CATDS: 1.9025331184012301E-2",1010 nM
same,potency estimated from few doses,"Q6ZSR9; compound concentrations: 100 nM and 1000 nM (sheet 'Samples'), CATDS: 3.4885156977357598E-2",90.6 nM
